Test [1] in a line: compound effects on lung adenocarcinoma cell viability – A549, calcein-AM fluorescence, 48 h, basal, profiling panel (AID 1162). Further: test concentration not given here. The note with it: higher = more signal.
A short description of test [2]: compound effects on differentiated 3T3-L1 adipocyte viability – cell-based, 3T3-L1 adipocytes, calcein-AM fluorescence, 48 h, basal, profiling panel (AID 1163). Further: test concentration not given here. The settings on record: 3T3-L1 adipocytes viability, higher = more signal.
A short description of test [3]: compound effects on hepatocellular carcinoma cell viability – HepG2, calcein-AM fluorescence, 48 h, basal, profiling panel (AID 1164). Further: test concentration not given here. The settings on record: higher = more signal.
The nature of test [4]: compound effects on multiple myeloma cell viability – MM1S, calcein-AM fluorescence, 48 h, basal, profiling panel (AID 1165).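 Further: viability of MM1S multiple myeloma cells under basal unstimulated conditions; test concentration not given here.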 The note with it: higher = more signal.
Test [5] in a line: calcein-AM signal in unstimulated myeloma cells – cell-based, calcein-AM fluorescence, 48 h, PK04 Diversity Set, profiling panel (AID 1166).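 Further: cells grown under basal conditions without added stimulus; test concentration not given here.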 The note with it: RPMI8226 myeloma viability, higher = more signal.
A short description of test [6]: JC-1 mitochondrial signal, unstimulated HepG2 cells – cell-based, JC-1 fluorescence, 24 h, 100 nL compound, profiling panel (AID 1167). Further: test concentration not given here. The note with it: HepG2 mitochondrial potential, higher = more signal.
Test [7] can be described thus: JC-1 mitochondrial signal, unstimulated adipocytes – cell-based, JC-1 fluorescence, 3T3-L1 adipocytes, 24 h, 100 nL compound, profiling panel (AID 1168). Further: test concentration not given here. The settings on record: JC-1 mitochondrial fluorescence, higher = more signal, called active from +8 up or from −8 down.
Test [8] can be described thus: JC-1 mitochondrial signal, unstimulated myeloma cells – cell-based, JC-1 fluorescence, RPMI8226, 24 h, 100 nL compound, profiling panel (AID 1169). Further: test concentration not given here. The settings on record: JC-1 mitochondrial potential fluorescence, higher = more signal.
Test [9] can be described thus: JC-1 mitochondrial signal, unstimulated MM1S myeloma – cell-based, JC-1 fluorescence, 24 h, 100 nL compound, profiling panel (AID 1170). Further: test concentration not given here. The note with it: MM1S mitochondrial potential, higher = more signal.
Test [10] is described as follows: resazurin metabolic signal in A549 cells – cell-based, resazurin fluorescence, 24 h, PK04 Diversity Set, profiling panel (AID 1171). Further: test concentration not given here. The note with it: A549 viability, higher = more signal, called active from +8 up or from −8 down.
A short description of test [11]: resazurin metabolic signal in HepG2 cells – cell-based, resazurin fluorescence, 24 h, PK04 Diversity Set, profiling panel (AID 1172). Further: test concentration not given here. The note with it: HepG2 viability, higher = more signal.
Test [12] can be described thus: budding yeast growth changes without added modifier – OD600, strain BY4716, 24 h, basal condition, primary screen (AID 1173). The note with it: S. cerevisiae BY4716 growth, OD600, 24 h; higher = more signal, called active from +8 up or from −8 down.
Test [13] is described as follows: viability profiling in MM1S myeloma cells – cell-based, resazurin fluorescence, basal, 24 h, PK04 Diversity Set, profiling panel (AID 1174). Further: test concentration not given here. The settings on record: higher = more signal, called active from +8 up or from −8 down. (In general: Alamar Blue is a resazurin reagent that responds to reducing activity.)
Test [14] has as its target Dihydroorotate dehydrogenase (quinone), mitochondrial (Plasmodium falciparum (isolate 3D7)) (UniProt Q08210). The test can be described thus: inhibition of P. falciparum DHODH – biochemical, C-terminal His tag, absorbance 600 nm, primary screen (AID 1175).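 Further: recombinant parasite enzyme with a five histidine tag at its C terminus; test concentration not given here.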 The settings on record: PfDHODH enzyme, DCIP absorbance 600 nm; higher = more signal, called active from +8 up or from −8 down.

The nature of test [15]: inhibition of PAO1 biofilm formation – strain PAO1, LB-PBS medium, absorbance 600 nm, primary screen (AID 1176). Further: test concentration not given here. The note with it: P. aeruginosa PAO1 growth/biofilm, A600, 12 h; higher = more signal.
Test [16] can be described thus: growth modulation of vineyard yeast isolate – strain RM11-1a, OD600, basal, 24 h, primary screen (AID 1177).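 Further: cultures grown under basal conditions with no added stressor; test concentration not given here.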 The note with it: S. cerevisiae RM11-1a growth, OD600, 24 h; higher = more signal, called active from +8 up or from −8 down.
Test [17] is described as follows: growth of efflux-deficient E. coli DRC39 – strain DRC39, OD650, 24 h, E. coli filamentation inducers, primary screen (AID 1178).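 Further: growth measured as culture turbidity by optical density at 650 nm; test concentration not given here.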 The note with it: E. coli DRC39 acrAB, higher = more signal, called active from +8 up or from −8 down.
Test [18] can be described thus: growth of efflux-deficient E. coli DRC39 – strain DRC39, OD650, 48 h, E. coli filamentation inducers, primary screen (AID 1179).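 Further: screen aims at cell division blockers that make cells filament.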 The note with it: E. coli DRC39 delta-acrAB growth, higher = more signal, called active from +8 up or from −8 down.
A short description of test [19]: viability profiling in RPMI8226 myeloma cells – cell-based, resazurin fluorescence, basal, 24 h, PK04 Diversity Set, profiling panel (AID 1180).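 Further: RPMI8826 multiple myeloma cell line at 5000 cells per well; test concentration not given here.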 The settings on record: higher = more signal.
Test [20] concerns the target E3 ubiquitin-protein ligase XIAP (Homo sapiens) (UniProt P98170). The test is described as follows: small molecules binding XIAP protein – biophysical, small-molecule microarray, fluorescence 635 nm, primary screen (AID 1181).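 Further: score merges 667 nm emission and signal to noise over triplicate slides.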 The note with it: higher = more signal.

Where “and” joins values, the source holds several entries; their conditions need not be identical. Identical values can stand only once. Calls of active or inactive are those of the source. Unless noted, how the calls were made is not given here.

Chain of E3 ubiquitin-protein ligase XIAP (Homo sapiens) (P98170 whole entry, looked up): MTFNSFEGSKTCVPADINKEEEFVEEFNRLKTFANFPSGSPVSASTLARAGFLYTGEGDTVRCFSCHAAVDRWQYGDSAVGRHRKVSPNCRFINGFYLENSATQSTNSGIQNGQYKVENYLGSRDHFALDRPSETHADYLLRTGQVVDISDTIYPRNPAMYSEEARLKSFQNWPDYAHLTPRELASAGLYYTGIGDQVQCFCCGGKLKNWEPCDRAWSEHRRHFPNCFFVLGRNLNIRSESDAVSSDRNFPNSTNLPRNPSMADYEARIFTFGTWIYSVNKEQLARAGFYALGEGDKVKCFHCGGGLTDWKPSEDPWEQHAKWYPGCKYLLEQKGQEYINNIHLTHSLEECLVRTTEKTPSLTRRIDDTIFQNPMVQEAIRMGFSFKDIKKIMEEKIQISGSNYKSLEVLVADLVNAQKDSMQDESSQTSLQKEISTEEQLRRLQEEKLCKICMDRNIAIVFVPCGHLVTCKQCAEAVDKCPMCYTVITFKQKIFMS
Chain of Dihydroorotate dehydrogenase (quinone), mitochondrial (Plasmodium falciparum (isolate 3D7)) (Q08210 whole entry, looked up): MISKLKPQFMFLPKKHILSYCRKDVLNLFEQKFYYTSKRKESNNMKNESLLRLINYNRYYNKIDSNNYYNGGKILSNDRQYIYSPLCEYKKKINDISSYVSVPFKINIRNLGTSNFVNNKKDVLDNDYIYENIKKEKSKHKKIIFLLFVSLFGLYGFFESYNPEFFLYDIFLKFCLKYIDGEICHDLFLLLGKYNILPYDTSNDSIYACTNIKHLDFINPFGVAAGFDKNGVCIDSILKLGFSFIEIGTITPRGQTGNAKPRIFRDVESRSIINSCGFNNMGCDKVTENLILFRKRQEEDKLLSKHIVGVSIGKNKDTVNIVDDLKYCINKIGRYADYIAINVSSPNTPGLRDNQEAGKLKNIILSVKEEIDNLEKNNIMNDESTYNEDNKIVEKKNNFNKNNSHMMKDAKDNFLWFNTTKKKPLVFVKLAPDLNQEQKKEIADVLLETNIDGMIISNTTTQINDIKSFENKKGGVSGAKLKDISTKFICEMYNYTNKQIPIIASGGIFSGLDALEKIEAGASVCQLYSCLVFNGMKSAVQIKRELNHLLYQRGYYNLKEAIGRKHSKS

As for `C=C[C@@H](C)[C@@H](O)c1ccc(O)c2ccccc12`, the z-score is 0.799 and -0.778 in test [1]; -0.468 and 0.56 in test [2]; -0.165 and -1.36 in test [3]; -2.83 and -2.76 in [4]; -1.07 and -1.45 in test [5]; -2.11 and -2.44 in test [6]. The z-score in [7] was -0.672 (inactive) and -0.253 (inactive); in test [8], -0.994 and -0.39; in [9] it was -1.51 and -1.39; in test [10], -0.852 (inactive) and -0.3 (inactive); in test [11], -0.278 and 0.0891; in test [12] it was -14.7 (active) and -15 (active). Besides, the z-score in test [13] was -0.938 (inactive) and -1.51 (inactive); in test [15], 0.814 (inactive) and -0.0697 (inactive); in test [16], -0.143 (inactive) and 0.291 (inactive); in test [17], 0.652 (inactive) and 0.297 (inactive); in test [18], 0.347 (inactive) and 0.106 (inactive); in test [19], -0.777 and -1.42. Also, the composite z-score is -2.38 (inactive) and -3.35 (inactive) in [14]; -0.22 and 1.24 in [20].
`C[N+](C)(C)CCCCCCNC(=O)[C@@H]1C[C@@H]2C(=O)N[C@@H](CCCC[N+](C)(C)C)C(=O)N2[C@@H]1c1ccc(O)cc1`: the z-score was 0.602 and 0.107 in [1]; -0.266 and -0.25 in test [2]; 0.284 and -0.812 in [3]; 0.814 and -0.514 in [4]; -0.587 and 0.392 in [5]; -0.367 and -1.19 in test [6]. Besides, the z-score in test [7] is 0.608 (inactive) and 0.109 (inactive); in test [8] it was -0.7 and 0.534; in test [9], -0.778 and -0.749; in test [10], 0.527 (inactive) and 0.818 (inactive); in test [11], 0.104 and 0.822; in test [12], 0.292 (inactive) and 0.384 (inactive). Moreover, the z-score in test [13] was 0.436 (inactive) and 0.422 (inactive); in test [15], -0.462 (inactive) and 0.0499 (inactive); in [16] it was 1.06 (inactive) and 1.11 (inactive); in test [17], 0.52 (inactive) and -0.04 (inactive); in [18], 0.801 (inactive) and -0.431 (inactive); in [19], 0.608 and -0.287. Moreover, the composite z-score is -0.792 (inactive) and -0.983 (inactive) in [14]; -0.277 and -0.227 in [20].
Consider `C[C@@H]1CC[C@H]2C(=O)N3[C@@H](CC[C@@H](C)[C@@H]3c3ccc(-c4ccco4)cc3)C(=O)N2[C@H]1c1ccc(-c2ccco2)cc1`, for which the z-score in [1] is -0.521 and 0.709; in [2] it was 0.489 and 0.992; in [3], -0.676 and -0.195; in [4] it was -0.372 and -2.15; in [5], -0.537 and -1.3; in test [6], -1.41 and -2.19. Besides, the z-score was -0.996 (inactive) and -0.779 (inactive) in test [7]; 0.299 and -0.414 in test [8]; 0.863 and 0.498 in test [9]; -0.244 (inactive) and 1.43 (inactive) in test [10]; -0.458 and 0.764 in test [11]; 0.666 (inactive) and -1.56 (inactive) in [12]. The z-score in test [13] is -0.316 (inactive) and 1.14 (inactive); in test [15], 0.143 (inactive); in [16], 0.43 (inactive) and -0.546 (inactive); in test [17] it was 0.0111 (inactive) and 0.845 (inactive); in [18], -0.0533 (inactive) and 0.0395 (inactive); in test [19] it was 0.136 and 1.2. For the same molecule, the composite z-score in [14] was -1.48 (inactive) and -7.32 (inactive); in test [20], -0.0559 and 0.217.
On to `CCOC(=O)NN=C1C[C@@H](O)[C@@H](O)[C@@H]2[C@@H]3C(=O)N(Cc4ccc5c(c4)OCO5)C(=O)[C@@H]3CC[C@@H]12`, for which the z-score in test [1] was 1.24; in [2], -0.54; in [3] it was 0.32; in test [4], 0.511; in [5], 0.466; in test [6] it was 0.598. Besides, the z-score was 1.11 (inactive) in [7]; 0.612 in test [8]; -1.25 in test [9]; 0.0533 (inactive) in [10]; 0.321 in test [11]; -0.143 (inactive) in test [12]. Besides, the z-score in test [13] was 0.591 (inactive); in test [15], 0.246 (inactive); in [16] it was 0.52 (inactive); in test [17], 0.69 (inactive); in test [18] it was 0.819 (inactive); in test [19], 0.457. For the same molecule, the composite z-score in test [14] was -0.225 (inactive); in test [20], -0.492.
Regarding `C=CC[C@@H](O)c1ccc(OCCO)cc1`, the z-score in [1] was 0.589 and 0.923; in [2], -0.0396 and 0.764; in test [3], 1.22 and 0.876; in [4] it was 1.17 and 1.23; in [5], 0.834 and -1.19; in [6], 1.28 and 1.15. Also, the z-score in [7] was -0.53 (inactive) and 0.676 (inactive); in [8] it was 0.871 and 0.81; in test [9] it was 0.00142 and 1.08; in [10], -0.707 (inactive) and -0.779 (inactive); in test [11] it was -0.369 and -0.32; in test [12], -5.91 (inactive) and -1.94 (inactive). The z-score is -1.12 (inactive) and -0.281 (inactive) in test [13]; 0.674 (inactive) and 0.945 (inactive) in test [15]; -1.1 (inactive) and -1.56 (inactive) in [16]; 0.0207 (inactive) and 0.149 (inactive) in test [17]; 0.433 (inactive) and 0.571 (inactive) in [18]; 0.0629 and 0.237 in [19]. Further, the composite z-score in test [14] was -0.744 (inactive) and -1.16 (inactive); in test [20], -0.31 and -0.102.
As to `C[N+](C)(C)CCCCNC(=O)[C@H]1C[C@H]2C(=O)N[C@@H](CCCC[N+](C)(C)C)C(=O)N2[C@H]1c1ccc(O)cc1`, the z-score in test [1] was -0.231 and -0.502; in test [2], -1.46 and 0.308; in [3], -0.905 and -1.22; in test [4], -0.088 and -0.298; in test [5], -0.598 and -0.804; in test [6], -0.982 and -1.85. The z-score in test [7] is -0.258 (inactive) and -0.841 (inactive); in test [8], 0.629 and -0.808; in test [9], -0.588 and -0.423; in test [10] it was -0.471 (inactive) and -0.706 (inactive); in test [11] it was -0.168 and 0.0318; in test [12] it was 0.889 (inactive) and 0.811 (inactive). Also, the z-score in test [13] was -0.531 (inactive) and -0.416 (inactive); in test [15], 0.227 (inactive) and 2.5 (inactive); in [16], 0.659 (inactive) and 0.409 (inactive); in test [17], 0.0769 (inactive) and -0.869 (inactive); in [18], 0.0835 (inactive) and -1.41 (inactive); in test [19], -0.891 and -1.06. In addition, the composite z-score was -29.8 (active) and -29.4 (active) in test [14]; 0.104 and 0.0015 in [20].

The values are drawn from PubChem BioAssay.
